Twelve compounds from PubChem BioAssay (NCATS) can be followed below.

Inconclusive results are not listed. The source made the active and inactive calls. The call rests on the fitted dose curve; in most records, active means well fitted inhibition curve with a large enough effect; inconclusive means small, poorly fitted or top-dose-only effect; inactive means flat fitted curve, though single readings scatter.

Common to all, as to assay: qHTS profiling for inhibitors of Plasmodium falciparum proliferation (AID 504749); further: nearly all actives have a fitted effect of over 60% in size
Holding throughout (conditions): P. falciparum in erythrocytes, SYBR Green DNA, 72 h; series mostly up to 28.7 µM

One test has as its system ATS95. The method, boiled down:
(§1)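 Readout was DNA-dye fluorescence from lysed cultures, ex 485/em 535 nm. Parasitized red cells had grown 72 h with compound; data scaled between 0.29 uM artemisinin and DMSO wells and corrected using vehicle-only plates.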

The next test deals with C2A. The procedure, abridged: as §1
The test system of another test is CP185. The method, boiled down: as §1
Another test deals with CP191. The procedure, abridged: as §1
In a further test the test system is CP192. The method, boiled down: as §1
The test system of the next test is CP194. The procedure, abridged:
as §1

A further test concerns CP201. The method, boiled down:
as §1

The test system of a further test is CP203. The procedure, abridged: as §1
The test system of another test is CP211. The procedure, abridged:
as §1

The next test relates to CP215. The procedure, abridged: as §1
In another test the test system is CP217. The method, boiled down: as §1
A further test has as its system CP237. The method, boiled down:
as §1

The test system of another test is CP238. The method, boiled down: as §1
The subject of another test is CP247. The method, boiled down: as §1
The next test has as its system CP250. The procedure, abridged: as §1
For the next test, the system named is CP252. The method, boiled down:
as §1

A further test has as its system CP256. The procedure, abridged: as §1
The test system of another test is CP260. The method, boiled down: as §1
The subject of the next test is CP265. The procedure, abridged:
as §1

For a further test, the system named is CP262. The procedure, abridged: as §1
Potency means the concentration at half of the fitted maximal effect.

As to `Cc1ccc(O)c([C@H](CCN(C(C)C)C(C)C)c2ccccc2)c1`, the Potency in the test on ATS95 was 3.55 µM (active); with C2A, 11.2 µM (active); in the test with CP185, 10 µM (active); in the test on CP191 it was 7.08 µM (active); with CP192, 13.5 µM (active); with CP194, 5.36 µM (active). Also, the Potency was 13.5 µM (active) in the test with CP201; 3.79 µM (active) in the test with CP203; 9.53 µM (active) in the test on CP211; 6.75 µM (active) with CP215; 5.01 µM (active) with CP217; 5.01 µM (active) in the test on CP237. For the same compound, the Potency in the test with CP238 was 4.47 µM (active); in the test on CP247 it was 6.31 µM (active); with CP250, 11.2 µM (active); with CP252, 6.31 µM (active); with CP256, 7.94 µM (active); with CP260 it was 5.01 µM (active). In addition, the Potency with CP265 is 7.08 µM (active).

`Cc1cccc(C)c1NC(=O)c1ccccc1C(=O)O`: the Potency result with ATS95, in the test with C2A, in the test with CP185, with CP191, in the test with CP192 and with CP194 was “inactive” throughout. Moreover, the Potency result in the test on CP201, in the test on CP203, with CP211, in the test with CP215, with CP217 and in the test with CP237 was “inactive” throughout. For the same compound, the Potency result with CP238, with CP247, in the test on CP250, in the test on CP252, in the test with CP260 and in the test on CP262 was “inactive” in each case. In addition, the Potency entry in the test on CP265 was “inactive”.

`COc1ccc(CCN(C)CCCN2CCc3cc(OC)c(OC)cc3CC2=O)cc1OC`: the Potency result in the test with ATS95, in the test with C2A, in the test with CP185, in the test on CP191, with CP192 and with CP194 was “inactive” throughout. Besides, the Potency entry in the test with CP201, with CP203, in the test on CP211, in the test on CP215, in the test on CP217 and in the test on CP238 was “inactive” each time. The Potency entry in the test with CP250, with CP252, in the test on CP262 and in the test on CP265 was “inactive” each time.

Regarding `CCCc1ncc(C[n+]2ccccc2C)c(N)n1`, the Potency entry in the test with ATS95, with C2A, in the test on CP185, with CP191, with CP192 and in the test on CP194 was “inactive” throughout. For the same compound, the Potency entry in the test on CP201, with CP203, in the test with CP211, with CP217, in the test with CP237 and in the test with CP238 was “inactive” in each case. The Potency result in the test with CP247, in the test on CP250, in the test on CP252, in the test on CP256, in the test with CP260 and in the test with CP265 was “inactive” in each case.

For `Nc1ccc(S(=O)(=O)Nc2cnc3ccccc3n2)cc1`, the Potency entry with ATS95, with C2A, with CP185, in the test with CP191, with CP192 and with CP194 was “inactive” each time. In addition, the Potency entry in the test on CP201, in the test on CP203, with CP211, in the test with CP217, with CP237 and with CP238 was “inactive” throughout. For the same compound, the Potency entry in the test with CP247, with CP250, with CP252, with CP256, in the test on CP260 and with CP262 was “inactive” in each case. Moreover, in the test with CP265, the Potency entry was “inactive”.

For the compound `CC1(COc2ccc(CC3SC(=O)NC3=O)cc2)CCCCC1` (centres undefined), the Potency result in the test with ATS95, with C2A, with CP185, with CP191, in the test on CP192 and in the test with CP194 was “inactive” each time. For the same compound, the Potency result in the test with CP201, in the test on CP203, in the test on CP211, in the test on CP215, in the test with CP217 and in the test with CP237 was “inactive” throughout. The Potency result in the test on CP238, in the test on CP250, in the test with CP252, in the test on CP256, in the test on CP260 and with CP262 was “inactive” throughout. For the same compound, the Potency entry in the test on CP265 is “inactive”.

For `COc1ccc2c(c1)c1c3n2CCN(C)C3=NCC1`, the Potency entry with ATS95, in the test with C2A, in the test with CP185, in the test on CP191, in the test with CP192 and with CP194 was “inactive” each time. Besides, the Potency result with CP201, in the test with CP203, with CP211, in the test on CP215, in the test with CP217 and in the test on CP238 was “inactive” each time. Moreover, the Potency entry in the test with CP247, in the test with CP250, in the test on CP252, in the test on CP256, in the test on CP260 and in the test with CP262 was “inactive” throughout. Also, in the test with CP265, the Potency result was “inactive”.

Regarding `NCCNc1cccc2ccccc12`, the Potency result in the test with ATS95, in the test with C2A, in the test on CP185, in the test with CP191, in the test on CP192 and with CP194 was “inactive” in each case. Further, the Potency result with CP201, in the test with CP203, with CP211, with CP215, in the test on CP217 and with CP238 was “inactive” throughout. In addition, the Potency result in the test on CP247, with CP250, in the test on CP252, in the test on CP256, with CP260 and in the test with CP262 was “inactive” throughout. The Potency entry with CP265 was “inactive”.

As for `COc1cc(C(=O)N2CCCCCCC2)cc(OC)c1OC`, the Potency entry with ATS95, in the test with C2A, with CP185, in the test with CP191, in the test on CP192 and with CP194 was “inactive” in each case. For the same compound, the Potency entry with CP201, in the test with CP203, in the test with CP211, in the test with CP215, in the test with CP217 and in the test with CP237 was “inactive” throughout. Besides, the Potency entry with CP238, with CP247, in the test with CP252, with CP256, with CP260 and in the test on CP262 was “inactive” throughout. Further, in the test with CP265, the Potency result was “inactive”.

On to `Cc1nc(-c2ccc(Cl)cc2)oc1COC(C)(C)C(=O)O`, for which the Potency result with ATS95, with C2A, in the test on CP185, in the test with CP191, in the test on CP192 and with CP194 was “inactive” in each case. For the same compound, the Potency entry with CP201, in the test with CP203, with CP211, with CP215, in the test with CP217 and in the test with CP237 was “inactive” in each case. In addition, the Potency entry with CP238, in the test with CP250, with CP252, with CP256, with CP260 and in the test on CP262 was “inactive” each time. Besides, the Potency entry in the test on CP265 is “inactive”.

Consider `C#C[C@]1(OC(C)=O)CC[C@H]2[C@@H]3CCC4=C/C(=N/O)CC[C@@H]4[C@H]3CC[C@@]21CC`, for which the Potency result in the test on ATS95, in the test with C2A, with CP185, in the test on CP191, in the test on CP194 and in the test on CP201 was “inactive” in each case. Besides, the Potency result with CP203, with CP211, in the test on CP215, in the test on CP217, with CP237 and in the test on CP238 was “inactive” throughout. In addition, the Potency entry in the test with CP247, in the test on CP250, with CP252, in the test with CP256, in the test on CP260 and in the test on CP262 was “inactive” each time. In addition, the Potency result with CP265 was “inactive”.

Turning to `COc1ccc(C(=O)c2ccccc2O)c(O)c1`, the Potency result in the test on ATS95, with C2A, in the test on CP185, in the test with CP192, in the test with CP194 and in the test with CP201 was “inactive” throughout. Also, the Potency result with CP203, with CP211, in the test on CP238, with CP247, in the test on CP250 and in the test with CP256 was “inactive” each time. Further, the Potency entry with CP260 and with CP262 was “inactive” each time.
